Assay results taken from PubChem BioAssay AID1850 (Southern Research Specialized Biocontainment Screening …, 2009).
Out of some 310,000 compounds screened, about 1,000 (0.32%) were called active. Only a sample is shown. Entries with a potency or affinity are not part of this list. Unmarked numbers belong to inactive results. No rule for the calls is given here.

experiment: Inhibition of PhoP regulon, Salmonella typhi GFP reporter cells, confirmation, 4 h (AID 1850); conditions: Salmonella Typhi PhoP-promoter GFP reporter, fluorescence, at 50 µM, active compounds read high;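 also: 0% = induced wells with vehicle and 100% = uninduced wells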

| SMILES | inhibition |
| --- | --- |
| Cc1nnc(SCC(=O)c2c(N)n(Cc3ccccc3)c(=O)n(C)c2=O)n1C | -13.4% |
| CC(=O)N(c1ccccc1C)S(=O)(=O)c1ccc(Cl)cc1 | -12.6% |
| O=C(Nc1ccccc1)c1ccc(=O)n(Cc2ccc(F)c(F)c2)c1 | -6.26% |
| CCOC(=O)N1CCc2c(sc3c2c(=O)n(Cc2ccccc2)c(=O)n3Cc2ccc(C)cc2)C1 | -2.36% |
| CSc1ccccc1C(=O)C1CCCN(C(=O)c2csnn2)C1 (stereo unspecified) | -11.4% |
| COc1ccc(C(=O)NC2CC2)cc1OC1CCN(Cc2ccc(F)cc2Cl)CC1 | -3.14% |
| CC(O)(C#CCN1CCCC1)c1ccccc1 (stereo unspecified) | -6.56% |
| CCOC(=O)Cc1csc(NC(=O)c2sc3nc4ccc(C)cc4cc3c2N)n1 | -5.8% |
| Cc1ccc(CNc2ncc(-c3ccc4c(c3)OCO4)n2C)cc1 | -2.15% |
| Cn1c(-c2ccc3c(c2)OCO3)cnc1NCc1cccc(Cl)c1 | 2.65% |
| Cc1ccccc1Nc1nnc(SCC(=O)N(C)C2CCS(=O)(=O)C2)s1 (stereo unspecified) | -26.7% |
| Cc1cccc(NC(=O)C2CCCN(S(=O)(=O)c3cccc4nsnc34)C2)c1 (stereo unspecified) | 11% |
| COc1ccc(NC(=O)C2CCCN(C(=O)Nc3ccc(OC)cc3)C2)cc1 (stereo unspecified) | 13.2% |
| Cc1ccc(S(=O)(=O)NNC(=O)C(=O)NNc2ccccn2)cc1 | 1.07% |
| O=C(NNc1ccccn1)C(=O)NNS(=O)(=O)c1ccc(F)cc1 | -7.54% |
| CCOc1ccc2c(c1)OC(c1ccc(C)cc1)(C(F)(F)F)NC2=O (stereo unspecified) | 2.02% |
| COC(=O)c1c(NC(=O)CSc2nnc(Cn3nnc4ccccc43)n2C)sc(C)c1C | 8.24% |
| Cc1sc2nc(CSc3nc4ccccc4s3)[nH]c(=O)c2c1C | -8.83% |
| COc1ccc(NS(=O)(=O)c2cc(OC)ccc2OC)cc1 | -1.85% |
| Fc1ccccc1C1CC(c2ccco2)=Nc2ccccc2S1 (stereo unspecified) | 9.62% |
| CC(=O)NC1Sc2ccccc2N=C1c1ccccc1 (stereo unspecified) | -15.8% |
| Cc1ccc(Cl)cc1N(CC(=O)N1CCCCCC1)S(C)(=O)=O | -3.02% |
| Oc1ccc2ccccc2c1CN1CCN(c2ccccc2)CC1 | 2.7% |
| CCOc1cccc(CN2CCN(c3cccc(C(F)(F)F)c3)CC2)c1O | -5.55% |
| Oc1ccc(CN2CCCCC2)c2cccnc12 | -7.91% |
| O=[N+]([O-])c1cc(CN2CCN(c3ccccc3)CC2)c(O)c2ncccc12 | 4.63% |

| SMILES | inhibition |
| --- | --- |
| c1ccc(N2CCN(Cc3ccnc4ccccc34)CC2)cc1 | -4.89% |
| CCCOCc1ccc(O)c2ncccc12 | 16.8% |
| O=S(=O)(c1ccc(Cl)cc1)N1CCN(Cc2ccc(O)c3ncccc23)CC1 | -17.9% |
| CC(C)COCc1ccc(O)c2ncccc12 | 1.72% |
| O=C(N/C(=C/c1ccco1)C(=O)N1CCOCC1)c1ccccc1Br | 7.88% |
| O=C(NC1CCCCC1)C(c1ccncc1)N(Cc1ccc(F)cc1)C(=O)c1ccccn1 (stereo unspecified) | -1.84% |
| CN(C)CC(O)COc1cc2ccccc2cc1C(=O)N1CCCCC1 (stereo unspecified) | 9.49% |
| CCCCCCCC(=O)Nc1ccc(S(=O)(=O)Nc2nccs2)cc1 | -7.23% |
| O=C1CSC(c2cccc([N+](=O)[O-])c2)N1CCN1CCCCC1 (stereo unspecified) | -7.55% |
| CC(=O)c1c(N2CCOCC2)nc(=S)n(-c2ccc([N+](=O)[O-])cc2)c1C | 3.58% |
| Cc1cc(/C([O-])=C(/C(=S)Nc2ccc(F)cc2)[n+]2ccccc2)c(C)n1Cc1ccccc1Cl | -18.8% |
| OCCN1CCN(c2ncnc3scc(-c4ccc(F)cc4)c23)CC1 | 4.62% |
| Oc1ccc(CN2CCc3ccccc3C2)c2cccnc12 | -5.43% |
| COc1ccccc1N1CCN(Cc2cc(Br)c(O)c3ncccc23)CC1 | 3.41% |
| OCc1ccc(O)c2ncccc12 | 0.16% |
| COc1ccccc1N1CCN(Cc2ccc(OC)c(OC)c2OC)CC1 | 5.73% |
| COCCn1cnc2c1c(=O)n(CC(=O)OCC(=O)NCCCc1ccccc1)c(=O)n2Cc1ccccc1 | 5.65% |
| Cc1nc2cc(NC(=O)c3ccc(S(=O)(=O)N(C)c4ccccc4)cc3)ccc2o1 | -24.8% |
| CC(C)NC(=O)CCCc1ccccc1 | -2.72% |
| CC[n+]1c(/C=C/C=C/N(C(C)=O)c2ccccc2)sc2ccccc21 | -299% |
| CC[n+]1c(/C=C(\C)SC)sc2ccccc21 | 8.28% |
| CC[n+]1c(/C=C(/C)SC)sc2ccccc21 | -5.74% |
| CC[n+]1c(/C=C/Nc2ccccc2)sc2ccccc21 | 11.1% |
| CN(C)c1ccc(/C=C/C=C/c2sc3ccccc3[n+]2C)cc1 | 14.1% |
| CCN1/C(=C/C=C/C=C/C=C/c2sc3ccccc3[n+]2CC)Sc2ccccc21 | 5.61% |
